Holding throughout (assay): NCI-60 one-dose screen, 48 h (100 = growth as untreated, 0 = no growth, -100 = all killed)
The subject of assay [1] is MDA-MB-435 melanoma. Conditions: 10 µM unless noted.
Assay [2] deals with MCF7 breast. Conditions: 10 µM.
In assay [3] the test system is HCT-116 colon. The note with it: 10 µM unless noted.
Assay [4] relates to HCC-2998 colon. Conditions: 10 µM unless noted.
The subject of assay [5] is KM12 colon. Conditions: 10 µM unless noted.
For assay [6], the system named is SW-620 colon. Conditions: 10 µM unless noted.

This is part of a sample that, as a whole, favours compounds with a hit. Of some 83,000 tested, about 20% had one in any assay.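 Each cell line was grown in a 96-well plate and treated with one concentration of compound for 48 hours. Values below 10 were considered active.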 A number with no mark means an inactive call. Calls of active or inactive are those of the source.

Consider `O=C(Nc1ccc(Cl)cc1F)c1cc(F)ccc1O`, for which the growth in assay [1] is 0.146% (active); in assay [2], 3.15% (active); in assay [3], 3.99% (active); in assay [4], 11.7%; in assay [5] it was 0.993% (active).

As to `COc1ccc(OC)c(NC(=O)/C(C#N)=C/c2ccco2)c1`, the growth is 98.8% in assay [1], 47.9% in assay [2], 95.1% in assay [3] and 95.5% in assay [5].

Turning to `O=c1oc2ccc(F)cc2c(=O)n1-c1ccc(Cl)cc1F`, the growth in assay [1] is 1.54% (active); in assay [2], 2.65% (active); in assay [3] it was 3.98% (active); in assay [4], 9.7% (active).

Take `CCOC(=O)c1cc2c(n1Cc1ccccc1)-c1oncc1CCC2`: the growth in assay [1] is -7.87% (active); in assay [6], 43%; in assay [2] it was 45.8%; in assay [3] it was 64.7%; in assay [5], 56.1%.

In the case of `C1CCN(c2nc(N3CCCCC3)nc(N3CCOCC3)n2)CC1`, the growth was 101% in assay [1]; 103% in assay [6]; 105% in assay [3]; 90.7% in assay [4]; 106% in assay [5].

Consider `CCn1c(SCC(=O)Nc2cc(C(F)(F)F)ccc2Cl)nc2ccccc2c1=O`, for which the growth in assay [1] was 18.1%; in assay [6] it was 49.1%; in assay [3] it was 32.2%; in assay [4] it was 11.7%; in assay [5] it was 10.3%.

Take `COC(=O)/C(CCC=C(C)C)=C1\[C@@H](OC(C)=O)C[C@@]2(C)[C@H]1C[C@@H](O)[C@H]1[C@@]3(C)CC[C@H](NCCO)[C@@H](C)[C@@H]3CC[C@@]12C`: the growth is 98.9% in assay [1]; 97% in assay [6]; 98.8% in assay [2]; 105% in assay [3]; 106% in assay [4]; 103% in assay [5].

With `O=c1oc2ccc(I)cc2c(=O)n1-c1ccc(F)cc1F`, the growth was 1.74% (active) in assay [1]; 19.7% in assay [6]; 6.72% (active) in assay [3]; 26% in assay [4]; 3.81% (active) in assay [5].

With `NCCNc1nc2ccc(F)cc2c2c(=O)c3cc(F)ccc3sc12`, the growth in assay [1] was 13.4%; in assay [2] it was -15.2% (active); in assay [3] it was -87.1% (active); in assay [5], 17.8%.

On to `COc1ccc(C2C3=C(COC3=O)N(CCO)c3cc4c(cc32)OCCO4)cc1` (stereo not given), for which the growth is 1.1% (active) in assay [1]; 55.2% in assay [6]; 77.2% in assay [3]; 76.5% in assay [4]; 49% in assay [5].

As to `COC(=O)c1c2c(c(C)[n+]([O-])c1C)C(=O)C=C(NCc1ccccc1)C2=O`, the growth in assay [1] was -89.6% (active); in assay [2], -62.1% (active); in assay [3], -12.6% (active); in assay [4], -34.5% (active); in assay [5], -10.5% (active).

In the case of `NCCOc1ncccc1/C=C1\c2ccccc2-c2ccc(F)cc21`, the growth in assay [1] was 60.7%; in assay [6] it was 14.7%; in assay [3], 15%; in assay [4], 18.3%; in assay [5] it was 8.88% (active).

For the molecule `O=c1c2cc(F)ccc2sc2c(NCCCNCCO)nc3ccc(Cl)cc3c12`, the growth is 40.1% in assay [1]; -38.8% (active) in assay [6]; 31% in assay [2]; -18.5% (active) in assay [3]; 60.7% in assay [4]; 44% in assay [5].

Take `CCOC(=O)c1cc2c(n1Cc1cccc(OC)c1)-c1oncc1CCC2`: the growth in assay [1] is -13.4% (active); in assay [6], 23.6%; in assay [3], 25.2%; in assay [4] it was 51.6%; in assay [5], 27.1%.

Consider `CC(C)C[C@H](C(=O)N[C@@H](C)C(N)=O)N1CC=CCN(O)S1(=O)=O`, for which the growth in assay [1] is 119% [5 µM]; in assay [6], 103% [5 µM]; in assay [3], 109% [5 µM]; in assay [4], 110% [5 µM]; in assay [5], 109% [5 µM].

`O=C(COc1cc(O)c2c(=O)cc(-c3ccccc3)oc2c1)Nc1ccccc1C(F)(F)F`: the growth in assay [1] is 78%; in assay [6] it was 21.8%; in assay [2] it was 49.8%; in assay [3] it was 5.84% (active); in assay [4] it was 90%; in assay [5], 68.5%.

As to `Cc1ccc(NC2=CC(=O)C(=O)c3ccccc32)c(C)c1`, the growth in assay [1] is -77% (active); in assay [6] it was 34.9%; in assay [3], -6.25% (active); in assay [4] it was 29.1%; in assay [5] it was 46.4%.

For the molecule `CCCCCCc1cc2cc(-c3nc4ccccc4[nH]3)c(=Nc3ccccc3C)oc2cc1O`, the growth is 29.6% in assay [6]; 17.5% in assay [2]; 19.2% in assay [3]; -78.2% (active) in assay [4]; 36.4% in assay [5].

On to `CN(CCc1ccccc1)C(=S)N(C(=O)c1ccc([N+](=O)[O-])cc1)c1ccc(Cl)cc1`, for which the growth in assay [1] was 85.9%; in assay [3], 67.3%; in assay [4] it was 110%; in assay [5], 49.6%.

Turning to `O=c1oc2ccc(Br)cc2c(=O)n1-c1ccc(F)cc1F`, the growth is 2.57% (active) in assay [1]; 16.3% in assay [6]; 2.33% (active) in assay [2]; 4.49% (active) in assay [3]; 17.4% in assay [4]; 4.24% (active) in assay [5].

For the molecule `O=C(Nc1ccc(I)cc1F)c1cc(F)ccc1O`, the growth in assay [1] is -5.16% (active); in assay [6], 7.82% (active); in assay [2], 0.117% (active); in assay [3] it was -6.74% (active); in assay [5], -11.4% (active).

Take `COc1cccc(C2=NN3C(C2)c2ccccc2OC3c2ccc(/C=C3\SC(=O)NC3=O)cc2)c1` (stereo not given): the growth was 105% in assay [1], 90.7% in assay [2], 109% in assay [3] and 106% in assay [4].

For `O=C(Nc1ccc(Cl)cc1F)c1cc(I)ccc1O`, the growth in assay [1] was 18.5%; in assay [6], 27.4%; in assay [2], 47%; in assay [3], 21.2%; in assay [4], 81.6%; in assay [5] it was 62%.

Regarding `COc1c(B(O)O)cccc1-c1nc2ccc3[nH]ncc3c2c2c1C1CCC2C1` (stereo not given), the growth in assay [1] was 65.8%; in assay [6] it was 34.3%; in assay [2], 61.8%; in assay [3] it was 20.5%; in assay [4], 110%; in assay [5], 25.3%.

As to `O=C(c1ccccc1)N(C(=S)NCCc1ccc(Cl)cc1)c1ccccc1`, the growth in assay [1] is 84%; in assay [6], 76.9%; in assay [2] it was 38.6%; in assay [3], 62.2%; in assay [4], 101%; in assay [5] it was 52.3%.

For the molecule `O=c1oc2ccc(F)cc2c(=O)n1-c1ccc(I)cc1F`, the growth in assay [1] is -1.4% (active); in assay [6], 11%; in assay [3], 7.36% (active); in assay [4], 14.6%; in assay [5] it was -0.975% (active).

In the case of `O=C(CCc1nnc2sc(-c3ccc(Cl)cc3Cl)nn12)c1nc2ncccc2[nH]1`, the growth in assay [1] is -31.2% (active); in assay [6] it was -30.4% (active); in assay [2], 6.03% (active); in assay [3], -73.6% (active); in assay [4], -71.6% (active); in assay [5], -52.2% (active).

In the case of `Nc1cccc(Nc2cc(S(=O)(=O)O)c(N)c3c2C(=O)c2ccccc2C3=O)c1`, the growth in assay [1] was 109%; in assay [6], 104%; in assay [3], 108%; in assay [4], 120%; in assay [5], 105%.

In the case of `O=c1oc2ccc(-c3ccc(F)cc3F)cc2c(=O)n1-c1ccc(Cl)c(C(F)(F)F)c1`, the growth in assay [1] was 7.88% (active); in assay [6] it was 14.6%; in assay [3] it was 6.47% (active); in assay [4], 25.6%; in assay [5], 3.84% (active).

For the molecule `O=c1c2cc(F)cc(Cl)c2sc2c(Cl)nc3ccccc3c12`, the growth in assay [1] is 110%; in assay [6], 97.7%; in assay [2], 77.1%; in assay [3], 104%; in assay [4] it was 104%; in assay [5], 101%.

Take `Nc1ccc(-c2nc3cc(Oc4ccc(Oc5ccc6[nH]c(-c7ccc(N)cc7)nc6c5)cc4)ccc3[nH]2)cc1`: the growth in assay [1] was 109%; in assay [2], 85.1%; in assay [3], 97%; in assay [4] it was 106%; in assay [5], 104%.

For `O=S1(=O)N(Cc2ccccc2)[C@@H](Cc2ccccc2)C2O[C@H]2[C@H](Cc2ccccc2)N1Cc1ccccc1` (stereo not given in full), the growth in assay [1] was 60.1%; in assay [6], 50.6%; in assay [3], 17%; in assay [5], 40.2%.

Take `O=C1c2cc(I)ccc2Oc2cc([N+](=O)[O-])ccc2N1c1ccc(Cl)cc1F`: the growth in assay [1] was 60.4%; in assay [6], 82.5%; in assay [2], 80.7%; in assay [3], 67.8%; in assay [4], 102%; in assay [5], 81.2%.

Take `CC[C@]1(O)C[C@@H]2CN(CCc3c([nH]c4ccccc34)[C@@](C(=O)OC)(c3cc4c(cc3OC)N(C)[C@H]3[C@@](O)(C(=O)OC)[C@H](OC(=O)CCCBr)[C@]5(CC)C=CCN6CC[C@]43[C@@H]65)C2)C1`: the growth is -36% (active) in assay [1]; 22.4% in assay [6]; 12.9% in assay [2]; 5.16% (active) in assay [3]; 9.27% (active) in assay [4]; 7.23% (active) in assay [5].

These data come from PubChem BioAssay (NCI).
